# Compound activity deposited in PubChem BioAssay by several laboratories.
# A selection: hits, their analogues and other compounds. The true share with any hit is near 2.1%.
# COUP-TFII inh = NR2F2 transcriptional activity inhibitors, primary screen, cell-based, luciferase reporter, HEK293T, luminescence; HEK293T NGFI-A luciferase reporter; inhibition, % at 8.6 µM; COUP transcription factor 2 (Homo sapiens), P24468; actives 0.7% (n = 370,000); AID 686940, 2013;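 active = inhibition above a per-plate cutoff, mean inhibition of test wells between control levels plus 3 SD, cut at about 38% in these data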;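 note: cells cotransfected with COUP-TFII expression vector driving the NGFI-A reporter; 0% = median of COUP-TF2 test wells and 100% = reporter-only cells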
# Env fusion inh = inhibitors of HIV-1 Env-driven cell-cell fusion, primary screen, HeLa-JRFL effector, CEM21 target cells, luciferase | inhibition, % at 12.3 µM | actives 1.1% (n = 360,000);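 active = mean replicate inhibition score of at least 50 and every replicate individually at or above 50; inconclusive = only one of the two criteria met; inactive = mean below 50 and not all replicates reaching 50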;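 note: 0% = plate neutral controls and 100% = maraviroc near 300 nM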
# GalR3 antag = GalR3 antagonists in HEK293 cells, primary screen, cell-based, fluorescence readout; Galanin receptor type 3 (Homo sapiens), O60755; HEK293 GalR3-CNG cAMP membrane potential fluorescence; galR3 body fused to GalR1 C-terminus; inhibition, % at 3 µM; actives 0.44% (n = 360,000); AID 651719, 2012;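 active = inhibition above the screen-wide average plus 3 SD, cut at about 13% in these data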;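 note: forskolin and galanin both at EC90 stimulate the cells; cAMP rise reported by CNG channel membrane potential dye signal; 0% = forskolin plus galanin with DMSO and 100% = forskolin alone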
# Target sequence (O60755 1-299 limits assumed): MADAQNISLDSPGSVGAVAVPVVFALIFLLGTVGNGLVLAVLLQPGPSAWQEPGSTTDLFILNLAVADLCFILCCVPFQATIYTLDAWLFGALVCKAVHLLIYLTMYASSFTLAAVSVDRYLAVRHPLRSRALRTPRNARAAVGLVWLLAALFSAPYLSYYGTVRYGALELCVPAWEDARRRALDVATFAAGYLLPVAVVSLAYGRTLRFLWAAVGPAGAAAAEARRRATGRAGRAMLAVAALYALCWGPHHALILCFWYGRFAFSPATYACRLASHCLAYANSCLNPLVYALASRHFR
# Gli-Sufu antag = Gli-Sufu pathway antagonists, primary screen, luciferase luminescence, Sufu-KO-LIGHT cells, uHTS | Sufu-KO-LIGHT fibroblasts, Gli luciferase reporter luminescence | inhibition, % at 5 µM | actives 0.74% (n = 340,000);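 active = inhibition above about 55%, limit read from the data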;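 note: 0% = DMSO-treated cells and 100% = wells with medium but no cells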
# aDG glyco act = activators of alpha-DG glycosylation, primary screen, uHTS, Pro5-aDG cells, AlphaScreen. alpha-DG glycosylation AlphaScreen (IIH6); 0% Pro5, 100% B10-LARGE cell signal. activation, % at 10 µM. actives 0.22% (n = 360,000);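 active = activation of at least 8% versus controls, or a plate z-score of at least 8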;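 note: Pro5 are CHO cells carrying HIG-tagged alpha-DG that lacks glycosylation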
# * marks the source's active call; other numbers are inactive results; u = inconclusive; x = no result given; [ ] = dose if it differs, or a comment.
SMILES,COUP-TFII inh,Env fusion inh,GalR3 antag,Gli-Sufu antag,aDG glyco act
Cc1ccc(S(=O)(=O)N(C)C[C@H]2OCCCC[C@@H](C)Oc3ccc(NS(=O)(=O)c4cn(C)cn4)cc3C(=O)N([C@H](C)CO)C[C@@H]2C)cc1,x,-15[16.7 µM],x,x,x
O=C(Nc1ccc(S(=O)(=O)N2CCOCC2)cc1)c1ccc(CN2CCc3ccccc3C2)cc1,x,x,x,-11,x
Cc1ccccc1-c1cnc2c(c1)C(=O)N([C@H](C)CO)C[C@H](C)[C@H](CN(C)C(=O)CC1CC1)O2,x,16[16.7 µM],x,x,x
O=C(Cc1ccc(S(=O)(=O)N2CCOCC2)s1)N1CCN(S(=O)(=O)c2ccc(Cl)cc2)CC1,15,70*,-6,10,1
C[C@@H]1CN([C@H](C)CO)C(=O)c2cccc(N(C)C)c2O[C@H]1CN(C)C,x,-1[16.7 µM],x,x,x
O=C(NC1CCN(Cc2ccccc2)CC1)C1CCN(S(=O)(=O)c2cccc3cccnc23)CC1,20,-32,-2,-15,0
COc1cc([C@@H]2c3cc4c(cc3[C@H](O)[C@H]3COC(=O)[C@H]23)OCO4)cc(OC)c1OC,-57,x,x,47,0
C[C@H](CO)N1C[C@H](C)[C@H](CN(C)Cc2ccc3c(c2)OCO3)OCCCC[C@H](C)Oc2ccc(NC(=O)Nc3ccc4c(c3)OCO4)cc2C1=O,x,66*[16.7 µM],x,x,x
Cc1ccc2c(c1)[C@H]1[C@H](CO2)[C@H](c2ccccc2)[C@]2(C)C(=O)N(Cc3ccc(F)cc3)CC(=O)N12,-10,62*,-7,-9,0
O=C(Nc1ccc(Cl)cc1)OCCn1nnnc1C(c1ccccc1Cl)N1CCOCC1 (stereo not given),-10,113*,-2,-4,0
CCN(CC)c1ccc(NC(=O)CCCCC(=O)Nc2ccc(N(CC)CC)cc2)cc1,31,61*,-4,1,0
CC(OC(=O)c1ccc(S(=O)(=O)N(C)c2ccccc2)cc1)C(=O)NCCC1=CCCCC1 (stereo not given),3,-12,-3,-7,0
COc1ccc(/C=C2\SC(N3CCCCC3)=NC2=O)cc1OC,-15,-10,-1,-1,0
C[C@@H]1CN([C@H](C)CO)C(=O)c2cc(NC(=O)Nc3ccc(C(F)(F)F)cc3)ccc2O[C@@H](C)CCCCO[C@H]1CN(C)Cc1ccccc1,x,66*[16.7 µM],x,x,x
CCN(CCn1cccn1)C(=O)CC1C(=O)NCCN1CCc1ccccc1 (stereo not given),4,88*,-2,-2,0
CCCC#Cc1cnc2c(c1)C(=O)N([C@H](C)CO)C[C@@H](C)[C@H](CN(C)C(=O)NCCC)O2,x,-8[16.7 µM],x,x,x
COCC(=O)Nc1ccc2c(c1)C(=O)N(C)C[C@H](OC)[C@@H](C)CN(C(C)=O)[C@@H](C)CO2,x,12[16.7 µM],x,x,x
O=S(=O)(Nc1ccc(O)c2ccccc12)c1cccs1,2,9,-1,-2,2.7*
O=C(NC1CCCc2c1cnn2-c1ccc(F)cc1F)c1cccs1 (stereo not given),29,x,x,x,x
C[C@H](CO)N1C[C@H](C)[C@@H](CN(C)Cc2ccccc2)OCCCC[C@H](C)Oc2ccc(NC(=O)Nc3ccc(C(F)(F)F)cc3)cc2C1=O,x,9[16.7 µM],x,x,x
O=C(CCNS(=O)(=O)c1ccccc1)N1CCCCCCC1,-10,66*,-3,-21,0
O=[N+]([O-])c1cc(C(F)(F)F)ccc1N1CCN(S(=O)(=O)c2ccc3ccccc3c2)CC1,17,x,16*,6,0
COc1ccc(NC(=O)Nc2ccc3c(c2)C(=O)N([C@@H](C)CO)C[C@H](C)[C@@H](CN(C)Cc2ccc(Cl)c(Cl)c2)OCCCC[C@@H](C)O3)cc1,x,14[16.7 µM],x,x,x
O=C(Nc1nc(-c2ccccn2)cs1)c1cc(Cl)ccc1[N+](=O)[O-],21,-28,-5,65*,-1
C[C@@H]1CCCCO[C@@H](CN(C)C(=O)Nc2cccc3ccccc23)[C@@H](C)CN([C@H](C)CO)C(=O)c2cc(NC(=O)c3ccncc3)ccc2O1,x,10[16.7 µM],x,x,x
SMILES,COUP-TFII inh,Env fusion inh,GalR3 antag,Gli-Sufu antag,aDG glyco act
CCCC(=O)Nc1ccc2c(c1)C(=O)N(C)C[C@@H](OC)[C@H](C)CN(Cc1cncnc1)[C@@H](C)CO2,x,-4[16.7 µM],x,x,x
COc1ccc(/C=C2\SC(=S)N(CCC(=O)Nc3cccc(O)c3)C2=O)cc1OC,-6,-5,-3,-9,0
Cc1ccccc1Oc1nc(-c2ccccn2)nc2ccccc12,12,12,-8,-12,2.1*
CC1=NNC(=O)/C1=C\c1cn(-c2ccccc2)nc1-c1ccc(Cl)cc1,16,x,21*,3,0
CCN(c1nc(N)c(C(=O)N=C(N)N)nc1Cl)C(C)C,-3,69*,0,4,0
CSc1ccccc1NC(=O)c1cccs1,-13,x,8,-7,0
O=C(CNC(=O)c1cccs1)Nc1cccc(S(=O)(=O)N2CCOCC2)c1,11,61*,0,-15,0
COCCCn1c(-c2ccc(S(=O)(=O)N3CCOCC3)cc2)csc1=Nc1ccccc1,1,70*,5,30,0
O=C(c1cc2nc(C3CC3)cc(C(F)(F)F)n2n1)N1CCCC1,-3,x,-6,0,0
CC1=[N+](C)c2ccc3ccccc3c2C1(C)C,6,26,-7,70*,-1
COc1ccc(C2C(C(N)=O)=C(C)Nc3nc(-c4cccc(Cl)c4)nn32)cc1OC (stereo not given),-17,58*,-1,4,0
CS(=O)(=O)N(CC(=O)O)c1ccc(C23CC4CC(CC(C4)C2)C3)cc1,0,7,7,2,0
Nc1ncnc(N2CCc3ccccc32)c1[N+](=O)[O-],35,67*,0,-25,0
O=C1Nc2ccccc2C1=Nc1cccc([N+](=O)[O-])c1,-1,-11,-11,-18,1
Cc1cccc(NC(=S)N=Nc2c(O)n(C)c3ccc(S(=O)(=O)N4CCOCC4)cc23)c1,6,58*,-2,29,1
COCC(=O)N(C)C[C@H]1Oc2ncc(C3=CCCC3)cc2C(=O)N([C@@H](C)CO)C[C@@H]1C,x,-9[16.7 µM],x,x,x
CCN1C/C(=C/c2cccc([N+](=O)[O-])c2)C(=O)/C(=C/c2cccc([N+](=O)[O-])c2)C1,19,u,0,58*,0
Cc1nn(C)c(C)c1/C=N/NC(=O)C(C)(C)Oc1ccc(Cl)cc1,x,x,x,5,0
COc1ccc(OC)c(NC(=O)CN(c2ccc(C)cc2)S(=O)(=O)c2c(C)n[nH]c2C)c1,-13,16,-2,-6,0
Nc1ccn(C2OC(CO)C(O)C2O)c(=O)n1 (stereo not given),3,x,0,x,0
Cc1nn(C)c(C)c1NC(=O)CSc1nc(C2CC2)nc2c1cnn2-c1ccccc1,13,57*,-3,20,1
C[C@H](CO)N1C[C@H](C)[C@@H](CN(C)S(=O)(=O)c2cn(C)cn2)OCCCC[C@H](C)Oc2ccc(NC(=O)Nc3ccc4c(c3)OCO4)cc2C1=O,x,-4[16.7 µM],x,x,x
C[C@@H]1CN([C@@H](C)CO)C(=O)c2cc(NC(=O)Nc3ccc(F)cc3)ccc2O[C@@H]1CN(C)Cc1ccc(Cl)c(Cl)c1,x,25[16.7 µM],x,x,x
